This is a sample that favours compounds with a hit; in the whole collection about 1.9% have one here.
TDP-43 yeast inh: rescues yeast growth from TDP-43 toxicity. TDP-43 expressing yeast growth rescue, BacTiter-Glo, 24 h. hit rate 1.8% among 410,000. Potency, µM (top dose mostly 46.1 µM), usual class: activators; note: nearly all actives have a fitted effect of over 50% in size
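Growth rescue of TDP-43-toxic yeast measured as ATP luminescence (BacTiter-Glo). Cells grown to mid-log in raffinose, induced in galactose at OD600=0.02, exposed to compound 24 hr at 30 deg C.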
FUS yeast rescue: FUS proteinopathy suppression in yeast; hit rate 0.24% among 390,000; Potency, µM (titrated, usually from 76.6 µM), most hits filed as activators; S. cerevisiae FUS-expressing, growth rescue, OD600, 24 h; AID 1347120; note: nearly all actives have a fitted effect of over 55% in size
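Restored growth of FUS-toxic S. cerevisiae, read as 600 nm absorbance after 24 h at 30C in galactose medium (starting OD 0.005). Controls CP55940 and DMSO.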
PTHR1 ag: activates the human parathyroid hormone receptor PTHR1 | Q03431 | HEK293 GP2 PTHR1 cells, GloSensor cAMP luminescence, 1 h | Potency, µM (doses to about 115 µM), most hits filed as activators | hit rate 0.075% among 410,000 | AID 743266; note: nearly all actives have a fitted effect of over 55% in size
Target sequence (Q03431 whole entry, looked up): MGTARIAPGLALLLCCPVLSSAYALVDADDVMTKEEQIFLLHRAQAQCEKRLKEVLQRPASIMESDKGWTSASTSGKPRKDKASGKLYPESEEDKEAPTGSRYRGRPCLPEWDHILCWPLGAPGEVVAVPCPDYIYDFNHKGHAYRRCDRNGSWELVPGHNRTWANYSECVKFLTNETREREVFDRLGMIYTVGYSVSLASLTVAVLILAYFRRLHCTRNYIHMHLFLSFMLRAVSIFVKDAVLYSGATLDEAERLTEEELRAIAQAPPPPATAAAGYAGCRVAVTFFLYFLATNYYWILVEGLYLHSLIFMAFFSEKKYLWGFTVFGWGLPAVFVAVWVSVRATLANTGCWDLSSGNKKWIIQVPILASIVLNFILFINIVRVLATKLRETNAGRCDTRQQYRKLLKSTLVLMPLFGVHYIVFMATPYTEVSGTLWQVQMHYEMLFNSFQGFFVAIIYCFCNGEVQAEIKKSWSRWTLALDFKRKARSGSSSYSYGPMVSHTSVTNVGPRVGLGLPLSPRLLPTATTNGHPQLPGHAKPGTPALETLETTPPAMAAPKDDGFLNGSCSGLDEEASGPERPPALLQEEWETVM
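HEK-293-derived GP2 cells expressing PTHR1 and a GloSensor cAMP reporter, 3,000/well, plated overnight, given luciferin plus IBMX (each 0.5 mM as added) for 1 h at 37 °C, then compound for 1 h at 37 °C. Luminescence was read after 15 min at room temperature.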
aSyn rescue: inhibitors of alpha-synuclein toxicity in yeast | Potency, µM (titrated, usually from 46.1 µM), most hits filed as activators | hit rate 0.14% among 370,000 | Yeast expressing alpha-synuclein, growth rescue, BacTiter-Glo, 24 h; note: nearly all actives have a fitted effect of over 65% in size
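Screening used galactose-induced yeast with toxic alpha-synuclein levels, exposed to compound for 24 hr at 30 deg C. Cell growth, read with BacTiter-Glo luminescence, gave the measured signal.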
Abeta rescue: restores growth of yeast expressing A-beta42 peptide. yeast expressing A-beta42, growth rescue, OD600, 48 h; response scale: 0% DMSO, 100% iron-clioquinol control. Potency, µM (top dose mostly 46.1 µM), actives largely listed as activators. hit rate 0.063% among 410,000. AID 1347071; note: nearly all actives have a fitted effect of over 55% in size
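Yeast A-beta toxicity model in growth medium with pinned compounds, 48 h at 30 C; growth read as absorbance at 600 nm. Normalized to FeCl3/clioquinol equimolar mix (positive) and DMSO (negative).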
LDHA block: LDHA (human) enzyme inhibition. purified LDHA, NADH/diaphorase-resazurin fluorescence; stronger effect = lower value. AID 1347041. P00338. activity change, % (values are at about 110 or 230 µM). hit rate 0.15% among 480,000; in the data active = activity change below about -30%; inconclusive = mostly about -25% to -30%
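Enzyme activity of human lactate dehydrogenase 5 (2 nM; 0.06 mM NADH, 0.2 mM pyruvate, 5 min, RT) is measured via a resazurin/diaphorase fluorescence readout of residual NADH.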
Of the large screens only hits and unclear results are named; the others gave an inactive call. Unless noted, calls come from the whole dose curve; as a rule, active = well fitted curve in the direction sought with a large enough effect; inconclusive = small, poorly fitted or top-dose-only effect, or another doubt; inactive = no such curve, though single readings can be large; an effect the other way counts as inactive or inconclusive.

CCOC(=O)CC(=O)CSc1nc(C)cc(C)c1C#N	none
CC(Sc1nc(CN2CCOCC2)nc2ccccc12)c1ccccc1Cl (stereo not given)	none (no result: TDP-43 yeast inh, FUS yeast rescue, PTHR1 ag, aSyn rescue, Abeta rescue)
S=C(Nc1ccc(Cl)cc1)c1nc2ccccc2[nH]1	TDP-43 yeast inh inconclusive (no result: FUS yeast rescue)
Cc1cccc(NC(=O)C2C(c3ccccc3)C2(Cl)Cl)c1 (stereo not given)	TDP-43 yeast inh 22µM
CC(O)(c1ccccc1)c1nc(-c2cccc(F)c2)cs1 (stereo not given)	none
CC(C)=CCC[C@](C)(O[C@@H]1O[C@H](CO[C@@H]2OC[C@@H](O)[C@H](O)[C@H]2O)[C@@H](O)[C@H](O)[C@H]1O)C1CC[C@]2(C)C1[C@H](O)CC1[C@@]3(C)CC[C@H](O[C@@H]4O[C@H](CO)[C@@H](O)[C@H](O)[C@H]4O)C(C)(C)C3CC[C@]12C (stereo not given in full)	FUS yeast rescue 15.8µM
O=C(Cc1ccccc1)n1nc(-c2ccco2)nc1SCc1ccccc1	TDP-43 yeast inh 11µM
Cc1ccc(CCN=c2c([N+](=O)[O-])nn(-c3ccccc3)n2O)cc1	TDP-43 yeast inh 11µM
OC[C@@H]1[C@@H](c2ccc(F)cc2)C(c2ccccc2)=NN1c1ccccc1	none
COc1ccc(S(=O)(=O)Nc2cccc3cccnc23)c([N+](=O)[O-])c1	aSyn rescue 22.4µM (no result: TDP-43 yeast inh, FUS yeast rescue, PTHR1 ag, Abeta rescue)
COc1ccc(CNc2ccccc2)cc1Br	TDP-43 yeast inh inconclusive
CN(C)S(=O)(=O)c1cccc(NC(=O)CSc2nc3ccccc3n2-c2ccccc2)c1	none (no result: FUS yeast rescue)
Cn1c(SCC(=O)Nc2ccc(Cl)cc2F)nnc1-c1ccco1	aSyn rescue 2.8µM
O=C(CSCC(=O)N1CCCc2ccccc21)Nc1nc(-c2ccccc2)cs1	TDP-43 yeast inh 11.2µM, FUS yeast rescue inconclusive
COc1cc(-c2c(NC(=O)c3ccccc3F)oc3c(C)cccc3c2=O)cc(OC)c1OC	none (no result: TDP-43 yeast inh, FUS yeast rescue, PTHR1 ag, aSyn rescue, Abeta rescue)
c1ccc(OCc2nnnn2-c2ccccc2)cc1	none
Cc1ccccc1OCCC(=O)Nc1ccc(F)c(Cl)c1	TDP-43 yeast inh 14.1µM
O=C(CCc1cn(Cc2ccc(F)cc2)c2ccccc12)NCCc1cccs1	none (no result: TDP-43 yeast inh, FUS yeast rescue, PTHR1 ag, aSyn rescue, Abeta rescue)
COc1cccc(N2CCN(C(C(=O)O)c3c[nH]c4cc(NC(=O)CCC(=O)O)ccc34)CC2)c1 (stereo not given)	none (no result: TDP-43 yeast inh, FUS yeast rescue, PTHR1 ag, aSyn rescue, Abeta rescue)
COc1ccc(C(C)(O)c2nc(-c3ccccc3)cs2)cc1 (stereo not given)	TDP-43 yeast inh 8.9µM, aSyn rescue inconclusive, Abeta rescue inconclusive
Cc1cccc2c1nc(-c1ccccc1)n1cnnc21	TDP-43 yeast inh 14µM
CCOC(=O)c1c(N)sc2c1CCC1C(=O)N(C3CCCCC3)C(=O)C21 (stereo not given)	FUS yeast rescue 28µM
COc1ccc(-n2nc([N+](=O)[O-])c(=NCCc3ccccc3)n2O)cc1	TDP-43 yeast inh 13µM (no result: FUS yeast rescue)
c1ccc(OCCNc2ccn3nc(-c4ccco4)cc3n2)cc1	TDP-43 yeast inh 15.8µM
COCCNC(=O)NC(=O)COC(=O)c1cccc2c(=O)c(C)c(-c3ccccc3)oc12	none (no result: TDP-43 yeast inh, FUS yeast rescue, PTHR1 ag, aSyn rescue, Abeta rescue)
Cc1ccc(S(=O)(=O)Nc2cccc(-c3ccc(N4CCCCCC4)nn3)c2)cc1C	FUS yeast rescue 22µM (no result: Abeta rescue)
N#Cc1cccnc1N1CCN(C(=O)c2ccc3c(c2)S(=O)(=O)c2ccccc2C3=O)CC1	none
CCOC1=C/C(=C/c2c(N)n3nc(-c4ccccc4)sc3nc2=O)C=CC1=O	FUS yeast rescue inconclusive
CCN(CC)c1ccc(NC(=O)CSc2nc3ccccc3c(=O)n2-c2cc(S(=O)(=O)N(C)C)ccc2C)cc1	FUS yeast rescue 35µM
O=C(CSc1ccc2ccccc2n1)NCCc1ccc(F)cc1	none (no result: TDP-43 yeast inh, FUS yeast rescue, PTHR1 ag, aSyn rescue, Abeta rescue)
Clc1nc(Cl)nc(NCCC2=CCCCC2)n1	TDP-43 yeast inh 10µM
O=C(NNC(=S)Nc1cccc(C(F)(F)F)c1)c1cccc(Cl)c1	TDP-43 yeast inh 8.9µM
Clc1cccc(Cl)c1CON/C=N/c1ncnc2sccc12	none
c1ccc(-c2cnc(CSc3nnc(-c4ccccc4)o3)o2)cc1	none (no result: TDP-43 yeast inh, FUS yeast rescue, PTHR1 ag, aSyn rescue, Abeta rescue)
O=C1C(=O)N(Cc2ccccc2)C(=O)N1CCN1C(=O)c2ccccc2C1=O	none
O=C(Nc1ccccc1Cl)c1cc(C2CCCN(C(=O)CCc3ccccc3)C2)on1 (stereo not given)	TDP-43 yeast inh inconclusive
O=C(COC(=O)c1nc(Cl)ccc1Cl)Nc1ccc(Cl)cn1	none
Cc1ccc(-n2ncc(C(=O)NCc3ccc4c(c3)OCO4)c2C2CCN(C(=O)OC(C)(C)C)CC2)cc1C	FUS yeast rescue 25.1µM (no result: aSyn rescue)

From PubChem
